Source: PubChem BioAssay AID689 (Sanford-Burnham Center for Chemical Genomics, 2007)
Hit rate of the full screen: of about 62,000 compounds, about 80 (0.1%) were called active. How the calls were made is not given here. Not all results are given here. Measured potencies and affinities stand elsewhere.

Biological target: Ephrin type-A receptor 4 (Mus musculus) (UniProt Q03137)
Assay: inhibitors of EphA4 binding to KYL peptide, primary screen, biochemical, colorimetric, mouse EphA4 (AID 689)
Conditions: EphA4-AP binding to KYL peptide, pNPP A405, at 10 µM, stronger effect = higher value

Ephrin type-A receptor 4 (Mus musculus), sequence (Q03137 whole entry, looked up): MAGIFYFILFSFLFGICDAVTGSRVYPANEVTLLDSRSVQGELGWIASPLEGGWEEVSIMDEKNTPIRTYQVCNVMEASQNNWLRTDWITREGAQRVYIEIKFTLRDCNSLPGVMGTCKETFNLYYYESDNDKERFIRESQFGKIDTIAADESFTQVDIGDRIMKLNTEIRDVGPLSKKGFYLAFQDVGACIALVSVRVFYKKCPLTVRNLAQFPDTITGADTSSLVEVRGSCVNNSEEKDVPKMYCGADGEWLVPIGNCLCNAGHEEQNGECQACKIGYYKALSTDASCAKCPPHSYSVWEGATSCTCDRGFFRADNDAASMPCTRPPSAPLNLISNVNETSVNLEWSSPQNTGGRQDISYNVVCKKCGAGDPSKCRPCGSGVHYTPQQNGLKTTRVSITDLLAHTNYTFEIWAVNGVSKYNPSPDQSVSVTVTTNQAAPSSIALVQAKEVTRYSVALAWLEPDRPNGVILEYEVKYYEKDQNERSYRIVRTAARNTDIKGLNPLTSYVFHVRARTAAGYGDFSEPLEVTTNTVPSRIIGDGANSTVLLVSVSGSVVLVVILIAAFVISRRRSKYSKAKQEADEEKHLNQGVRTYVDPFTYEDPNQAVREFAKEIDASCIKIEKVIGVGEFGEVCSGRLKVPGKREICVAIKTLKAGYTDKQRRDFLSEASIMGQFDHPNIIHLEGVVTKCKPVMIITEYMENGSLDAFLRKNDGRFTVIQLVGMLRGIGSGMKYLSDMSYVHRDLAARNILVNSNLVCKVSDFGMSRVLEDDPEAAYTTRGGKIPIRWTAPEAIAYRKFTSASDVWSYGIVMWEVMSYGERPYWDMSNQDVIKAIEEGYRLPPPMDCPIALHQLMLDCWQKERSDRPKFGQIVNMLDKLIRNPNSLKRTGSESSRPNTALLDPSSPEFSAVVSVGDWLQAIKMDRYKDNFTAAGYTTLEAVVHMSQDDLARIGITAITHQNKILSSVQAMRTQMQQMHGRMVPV

inhibition, inactive:
O=c1oc2ccccc2c(O)c1/C=N/c1ccccn1 -4.8%
Oc1c(/C=N/c2ncn[nH]2)ccc2ccccc12 -0.6%
Cc1ccc(CNC(=O)C2CCCCC2C(=O)O)cc1 (stereo not given) -8.9%
COc1cc(C(=O)Nc2c(-c3ccccc3)c3cc(Br)ccc3[nH]c2=O)cc(OC)c1OC -0.5% [this sample at 5 µg/mL]
COc1ccc(OC)c(NC(=O)Cn2c(-c3ccc(Cl)cc3)noc2=O)c1 -3.5%
CCCC(=O)N1CCN(c2ccc(NC(=O)c3ccccc3)cc2)CC1 -0.5%
COc1ccc(NC(=O)CN2C(=O)C(C)Oc3ccccc32)cc1 (stereo not given) -3%
O=CNCCCc1nc2ccccc2n1Cc1ccccc1 7.7%
O=[N+]([O-])c1cccc(S(=O)(=O)N2CCOCC2)c1 2.9% [this sample at 5 µg/mL]
CCn1c2ccccc2c2nc3cc(S(=O)(=O)N4CCOCC4)ccc3nc21 32.3%
O=C(NCc1ccccc1)c1ccc2nccnc2c1 -12.5%
O=C(NCc1ccccc1)c1cccc(NC(=O)c2ccco2)c1 -2.1%
COc1ccc(CCNC(=O)c2ccc3nc(-c4ccco4)c(-c4ccco4)nc3c2)cc1OC 24.1%
O=C(NC1CCCC1)c1ccc2nc(-c3ccco3)c(-c3ccco3)nc2c1 18.8%
CCOC(=O)N1CCC(NC(=O)c2cc(C)c3c(C)nn(-c4ccccc4)c3n2)CC1 -3.2%
COc1c(Cl)cc(C(=O)Nc2cccc3ccccc23)cc1Cl -13.9% [this sample at 5 µg/mL]
CCc1nc(SCc2nc3ccccc3[nH]2)c2oc3ccccc3c2n1 12.7%
Cc1sc(NC(=O)CN(C)C2CCCCC2)nc1-c1ccc2c(c1)CCN2S(=O)(=O)c1ccccc1 -7%
O=C(Cc1ccc(F)cc1)Nc1ccccc1Br -10% [this sample at 5 µg/mL]
CCOC(=O)c1cc(OC(=O)c2ccccc2)n(-c2ccccc2)n1 0.3%
CCOC(=O)c1c(C)oc2ccc(OC(=O)c3ccccc3OC)cc12 -1% [this sample at 5 µg/mL]
Cc1onc(-c2ccccc2Cl)c1C(=O)Nc1ccccc1N1CCOCC1 4%
Cc1nn(-c2ccc(Cl)cc2)c2sc(C(=O)N3CCN(C(=O)c4ccco4)CC3)cc12 -24.1%
CCCCc1nnc(SCc2ccc(OCC)cc2)n1N -2.2%
COc1cc2[nH]c3c(N4CCC(C(N)=O)CC4)ncnc3c2cc1OC -14.4%
CCSc1ncnc2c1sc1nc(-c3ccco3)c3c(c12)CC(C)(C)OC3 -1.2%
CSc1nc(N2CCN(CCO)CC2)c2sc3nc(-c4ccco4)c4c(c3c2n1)CCC4 -2.2%
CSc1nc(NCc2ccco2)c2sc3nc(C(C)C)c4c(c3c2n1)CC(C)(C)OC4 -8.5%
CSc1nc(N(C)CCO)c2sc3nc(-c4ccco4)c4c(c3c2n1)CCC4 46.9%
COC(=O)c1c(C)oc2ccc(OCc3ccccc3Br)cc12 -1.2% [this sample at 5 µg/mL]
CC1CCN(c2cc(N3CCOCC3)c([N+](=O)[O-])cc2F)CC1 17.1%
CCCCCn1c(N)c(C#N)c2nc3ccccc3nc21 0.7%
CCCCn1c2nc3ccccc3nc2c2c(=O)n(C(C)CC)cnc21 (stereo not given) 0.6%
CCCCn1c2nc3ccccc3nc2c2c(=O)n(CCC)cnc21 -2.2%
Cn1nc(-c2ccccc2)c2nc3ccccc3nc21 45.4%
CCCn1cnc2c(c1=O)c1nc3ccccc3nc1n2CCc1ccccc1 -9.5%
CCCn1nc(NS(=O)(=O)c2ccccc2)c2cc3ccccc3nc21 -10.6%
c1ccc(-c2nc(-n3nc4ccccc4n3)nc3ccccc23)cc1 -3.4%
CCCCCn1c2nc3ccccc3nc2c2c(=O)n(CC(C)C)cnc21 -9.1%
COc1cc(NC(=O)c2cnn3c2NC(c2ccc(Br)cc2)CC3C(F)(F)F)cc(OC)c1OC (stereo not given) -4.6% [this sample at 5 µg/mL]
COc1ccc(-c2c(C(C)=O)c(C)nc3sc4c(c23)NC(c2ccccc2)NC4=O)cc1 (stereo not given) -23.5%
CC1(C)CC(=O)C2=C(C1)N(Cc1ccco1)C(=O)NC2(C(F)(F)F)C(F)(F)F -8.1%
Oc1ccc(N2CCN(c3ncnc4sc5c(c34)CCC5)CC2)cc1 -17.1%
COc1ccccc1CNC(=O)c1oc2ccc(S(=O)(=O)N3CCCC3)cc2c1C 2.1%
Cc1[nH]n(CCC#N)c(=O)c1CC(=O)N1CCN(c2ccccc2)CC1 -10.6%
O=C(Nc1ccc2nn(-c3ccccc3)nc2c1)c1ccc(Cl)c([N+](=O)[O-])c1 -18.3% [this sample at 5 µg/mL]
CCOC(=O)C(C)(C)C(=O)C(C)(C)C(O)c1ccccn1 (stereo not given) -7.7%
CC(C)Cn1c(N)c(C(=O)CSc2nnnn2C)c(=O)n(C)c1=O -12%
Cc1cc2ccccc2n1CCNC(=O)C1CCCC1 0.5%
Cc1ccc(S(=O)(=O)NCCn2c(C)cc3ccccc32)cc1 13.5%
CCOc1ccc(NS(=O)(=O)c2ccc(OC)c(C)c2)cc1 -20.6%
O=C(Nc1nc(-c2ccccc2)c(-c2ccccc2)s1)c1ccc(S(=O)(=O)N2CCCC2)cc1 8.7% [this sample at 5 µg/mL]
Cc1ocnc1C(=O)Nc1ccc(Cl)cc1 -10.1%
CC(=O)C12c3ccccc3C(c3ccccc31)C1C(=O)NC(=O)C12 (stereo not given) -14.2% [this sample at 5 µg/mL]
CCOc1ccc(N(CC(=O)Nc2ccc(Br)cc2)S(=O)(=O)c2ccc(SC)cc2)cc1 -3.8% [this sample at 5 µg/mL]
